# Measurements from PubChem BioAssay AID2284138 (EPA ToxCast).
# Inconclusive results are not listed. Active and inactive are the calls of the source. How the source made its calls: active means hit-call score of the fitted dose curve at least 0.9, where 1 is the maximum; inactive means score below 0.9.
# Biological target: human ROCK1 AGC Kinase, ROCK1 (gene 6093) (UniProt Q13464)
# Assay: ERF_FR_ENZ_hROCK1: Eurofins (ERF) Enzymatic Radiometric [Km ATP] KinaseProfiler LeadHunter Assay for human ROCK1 AGC Kinase
# Method: ERF_FR_ENZ_hROCK1 is a biochemical, single-readout assay that uses extracted gene-proteins in a cell-free assay. Measurements were taken 0.33 hour after chemical dosing in a 96-well plate. See ROCK1 Human AGC Kinase Enzymatic LANCE Assay [Km ATP], Cerep.ERF_FR_ENZ_hROCK1 is an assay component calculated from the ERF_FR_ENZ_hROCK1 assay. It is designed to measure enzyme activity using a type of enzyme reporter as detected by fluorescence intensity with LANCE technology.Data from the assay component ERF_FR_ENZ_hROCK1 was analyzed at the assay endpoint, ERF_FR_ENZ_hROCK1, in the positive analysis fitting direction relative to DMSO as the negative control and baseline of activity. Using a type of enzyme reporter, loss-of-signal activity can be used to understand changes in enzymatic activity as they relate to gene ROCK1. To generalize the intended target to other relatable targets, this assay endpoint is annotated to the kinase intended target family, where the subfamily is serine/threonine kinase.
# ROCK-I (h) is incubated with 8 mM MOPS pH 7.0, 0.2 mM EDTA, 30 uM […], 10 mM MgAcetate and [gamma-33P]-ATP (specific activity and concentration as required). The reaction is initiated by the addition of the Mg/ATP mix. After incubation for 40 minutes at room temperature, the reaction is stopped by the addition of phosphoric acid to a concentration of 0.5%. […]
# Sequence of human ROCK1 AGC Kinase, ROCK1 (gene 6093) (Q13464 whole entry, looked up): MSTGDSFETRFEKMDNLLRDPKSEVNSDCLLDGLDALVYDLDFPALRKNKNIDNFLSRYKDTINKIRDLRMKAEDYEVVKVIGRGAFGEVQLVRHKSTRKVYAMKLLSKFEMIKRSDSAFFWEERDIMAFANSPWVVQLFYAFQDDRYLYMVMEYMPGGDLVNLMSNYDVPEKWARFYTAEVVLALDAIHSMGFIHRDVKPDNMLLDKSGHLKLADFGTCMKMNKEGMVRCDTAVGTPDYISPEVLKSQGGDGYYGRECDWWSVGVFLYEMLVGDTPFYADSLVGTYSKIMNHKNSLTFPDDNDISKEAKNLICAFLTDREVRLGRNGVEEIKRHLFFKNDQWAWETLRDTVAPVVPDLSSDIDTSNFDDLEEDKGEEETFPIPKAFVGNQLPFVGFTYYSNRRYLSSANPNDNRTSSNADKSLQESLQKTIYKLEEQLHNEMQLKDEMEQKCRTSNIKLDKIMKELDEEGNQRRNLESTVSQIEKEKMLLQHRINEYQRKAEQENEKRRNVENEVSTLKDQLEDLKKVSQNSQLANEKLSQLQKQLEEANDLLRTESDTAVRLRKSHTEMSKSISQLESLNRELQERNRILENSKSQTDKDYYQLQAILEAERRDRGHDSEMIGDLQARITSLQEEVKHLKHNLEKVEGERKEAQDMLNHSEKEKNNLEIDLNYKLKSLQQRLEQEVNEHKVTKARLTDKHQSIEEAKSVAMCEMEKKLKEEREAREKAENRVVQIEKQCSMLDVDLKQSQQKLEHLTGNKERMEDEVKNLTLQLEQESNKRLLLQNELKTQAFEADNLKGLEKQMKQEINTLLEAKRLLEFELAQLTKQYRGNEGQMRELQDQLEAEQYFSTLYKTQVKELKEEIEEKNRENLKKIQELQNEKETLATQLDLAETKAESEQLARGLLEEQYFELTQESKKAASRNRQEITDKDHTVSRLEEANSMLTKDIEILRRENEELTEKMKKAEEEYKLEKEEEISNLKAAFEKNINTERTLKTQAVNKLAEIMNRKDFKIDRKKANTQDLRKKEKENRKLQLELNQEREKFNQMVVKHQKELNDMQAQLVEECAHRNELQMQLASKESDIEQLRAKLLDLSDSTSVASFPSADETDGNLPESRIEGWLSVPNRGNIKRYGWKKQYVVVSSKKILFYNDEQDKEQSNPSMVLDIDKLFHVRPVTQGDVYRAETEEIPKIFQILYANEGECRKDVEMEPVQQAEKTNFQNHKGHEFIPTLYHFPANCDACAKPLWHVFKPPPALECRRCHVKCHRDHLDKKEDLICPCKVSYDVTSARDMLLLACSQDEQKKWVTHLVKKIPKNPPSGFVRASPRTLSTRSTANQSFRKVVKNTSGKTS
row,Compound,outcome
1,O=C(/C=C/c1ccc(O)cc1)CC(=O)/C=C/c1ccc(O)cc1,inactive
2,COc1cc(CCC(=O)CC(=O)CCc2ccc(O)c(OC)c2)ccc1O,inactive
